Only some compounds are listed: those with a hit (about 2.3% of all), similar ones and a draw of the others.
M1 antag – human CHRM1 antagonism. P11229. CHO-K1 hM1, Fluo-8 calcium fluorescence, ACh EC80 antagonist. inhibition, % at 3 µM. 360,000 tested, 1.3% active. AID 588852;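 active = percent inhibition above its own plate's cutoff, namely the mean of that plate's compound wells plus 3 SD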;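 note: peak over basal fluorescence ratio during 140 s after agonist addition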
Target sequence (P11229 whole entry, looked up): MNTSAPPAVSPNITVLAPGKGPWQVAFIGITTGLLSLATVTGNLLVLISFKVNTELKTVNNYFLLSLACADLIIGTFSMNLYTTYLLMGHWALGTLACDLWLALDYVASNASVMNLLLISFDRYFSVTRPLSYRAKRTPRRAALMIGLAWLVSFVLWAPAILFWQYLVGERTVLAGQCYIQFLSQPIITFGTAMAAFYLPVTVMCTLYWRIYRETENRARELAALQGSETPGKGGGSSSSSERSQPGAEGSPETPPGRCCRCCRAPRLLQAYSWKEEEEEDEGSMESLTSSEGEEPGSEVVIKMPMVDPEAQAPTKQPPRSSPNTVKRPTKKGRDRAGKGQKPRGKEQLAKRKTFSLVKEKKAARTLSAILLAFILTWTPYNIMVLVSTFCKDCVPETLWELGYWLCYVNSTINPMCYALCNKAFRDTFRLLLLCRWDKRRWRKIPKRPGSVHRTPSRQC
CHRM1 PAM – human CHRM1 positive allosteric modulation; AID 588819; 360,000 tested, 0.088% active; activation, % at 3 µM; CHO-K1 hM1, Fluo-8 calcium fluorescence, ACh EC20; 0% = ACh EC20, 100% = maximal ACh; in the data active = activation above about 19%, passing the limit was not always enough
M1 ag – human M1 muscarinic receptor agonism. P11229. CHO-K1 hM1, Fluo-8 calcium fluorescence, agonist mode; 0% DMSO, 100% acetylcholine EC100. activation, % at 3 µM. 360,000 tested, 0.33% active;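 active = activation above the run's mean compound activation plus 3 SD, cut at about 16% in these data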;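 note: peak over basal fluorescence ratio within a 140 s kinetic read after compound addition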
M1 PAM parental – nonselective activator or artifact in parental CHO-K1 calcium assay | ATP EC20, Fluo-8 calcium fluorescence; 0% at ATP EC20, 100% at ATP max | activation, % at 3 µM | 360,000 tested, 0.02% active | AID 602247;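 active = activation above the run cutoff, the mean activation of all test compounds plus 3 SD, cut at about 40% in these data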;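 note: peak over basal fluorescence ratio in a 140 s read after ATP addition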
CHO-K1 Ca antag – nonselective inhibitor or artifact in parental CHO-K1 cells. ATP-induced calcium, Fluo-8 fluorescence. inhibition, % at 3 µM. 360,000 tested, 0.6% active. AID 602250;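 active = inhibition above a per-plate cutoff, the plate's mean sample inhibition plus 3 SD, cut at about 24% in these data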
CHO-K1 Ca ag – counter-screen for M1 agonists: effect in parental CHO-K1 cells; Fluo-8 calcium fluorescence; scaled to maximal ATP response, vehicle zero; activation, % at 3 µM; 360,000 tested, 0.48% active; AID 602248; in the data active = activation above about 15%;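 note: untransfected CHO-K1 host cells lacking M1 receptor as counterscreen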
A number is an active result; n = inactive; ! = not confirmed by another sample.

SMILES | M1 antag | CHRM1 PAM | M1 ag | M1 PAM parental | CHO-K1 Ca antag | CHO-K1 Ca ag
COc1ccccc1N(C(=O)c1ccco1)C(C(=O)NC1CCCC1)c1ccc(N2CCOCC2)cc1 (stereo not drawn) | n | n | n | n | n | n
O=C(Nc1ccc(F)cc1)Nc1ccc2c(c1)OCO2 | n | n | n | n | n | 21
Cn1c(/C=C/N2CCOCC2)c(C(=O)c2ccc(Br)cc2)c(=O)n(C)c1=O | n | n | n | n | n | n
Cn1c(Cc2cccs2)nnc1SCC(=O)Nc1ccc(F)cc1F | n | n | n | n | n | n
Cc1ccc(NC(=O)C(OC(=O)c2ccc(O)cc2)c2ccccc2)cc1Cl (stereo not drawn) | n | n | n | n | n | n
CCN1CCN(c2cc(C)c3cc(NC(=O)Cc4ccc(OC)c(OC)c4)ccc3n2)CC1 | n | n | n | n | 28 | n
CCCCc1ccc(N/C(N)=N/c2nc(C)cc(C)n2)cc1 | 82.6 | n | 34.8 | n | 45.9 | 41.6
CCOP(=O)(OCC)C(NC(=O)Nc1ccc(Cl)cc1)c1ccccc1 (stereo not drawn) | n | n | n | n | n | n
CN1CCc2c(c3ccccc3n2Cc2ccccc2)C1 | 66! | n | n | n | n | n
O=C(CCc1nc(-c2ccccc2)no1)Nc1cccnc1 | n | n | n | n | n | 15.6
Cc1c(N(C)C(=O)COc2ccc3ccccc3c2)c(=O)n(-c2ccccc2)n1C | n | n | n | n | n | n
CCOC(=O)C1CCN(C(=O)c2cc(C)n(C(C)(C)C)n2)CC1 | n | n | n | n | n | n
COc1ccc(CCNC(=O)c2cc3c(=O)n4ccccc4nc3n(Cc3ccco3)c2=N)cc1OC | n | n | n | n | 28 | n
Cc1cccc(NC(=S)NNc2cccc(Cl)c2)c1 | n | n | n | n | n | n
O=C(CN1CCN(C(c2ccccc2)c2ccccc2)CC1)N1CCOCC1 | 63 | n | n | n | n | n
CCOC(=O)c1oc2ccc(Br)cc2c1COC(=O)C1=COCCO1 | 57 | n | n | n | n | n
O=C(CNc1ccc(C(F)(F)F)cc1)Nc1cccc(S(=O)(=O)N2CCCCC2)c1 | 24 | n | n | n | n | n
O=C(Nc1ccc(Cl)cc1)Nc1ccc2c(c1)OCO2 | 36 | n | n | n | n | n
O=C(Nc1nnc(-c2ccc3c(c2)CCCC3)o1)c1ccccc1Cl | n | n | n | n | n | n
CCCN(Cc1cc2ccccc2[nH]c1=O)C(=O)c1cccc([N+](=O)[O-])c1 | n | n | n | n | n | n
CCCCC[C@H](O)/C=C/[C@H]1CCC(=O)[C@@H]1CCCCCCC(=O)N1CCCCC1CO (stereo partly drawn) | n | n | n | n | 53 | 16
c1ccc(CNc2nc(NCc3cccs3)nc3ccsc23)cc1 | n | n | n | n | n | 15.7
O=C(CSc1nnc(SCc2ccccc2)s1)N/N=C/C=C\c1ccco1 | n | n | n | n | n | 15.8
CN1CCC(OC(=O)COc2ccc(Br)cc2)CC1 | 31 | n | n | n | n | n
CCCc1ncc(C(O)(c2ccccc2)c2ccc(C)cc2)n1C (stereo not drawn) | 94.6 | n | n | n | n | n
SMILES | M1 antag | CHRM1 PAM | M1 ag | M1 PAM parental | CHO-K1 Ca antag | CHO-K1 Ca ag
CCOC(=O)C1(Cc2ccccc2)CCCN(Cc2cccc(C(C)=O)c2)C1 (stereo not drawn) | n | n | n | n | n | 15.6
Cc1cccc(C)c1NC(=O)COC(=O)/C=C/c1ccc(S(=O)(=O)N2CCOCC2)cc1 | n | n | n | n | n | n
CC1(C)Cc2c(sc(NC(=O)Cc3ccccc3)c2C#N)CO1 | n | n | n | n | n | n
O=C(Nc1ccc2c(c1)OCO2)Nc1ccc(F)cc1F | n | n | n | n | n | n
CCOC(=O)c1nn(-c2ccc(C)cc2)c(=O)c2c(N)scc12 | n | n | n | n | 32.8 | n
COc1ccc(C2/C=C\CN(C(=O)C3CCCC3)CC(=O)N2Cc2ccc(F)cc2)cc1 (stereo not drawn) | n | 31.6 | n | n | n | n
CC1=CC(C)C2(CO)COC(c3ccc(O)cc3)C1C2C (stereo not drawn) | n | n | n | n | n | n
COc1ccc(S(=O)(=O)N2CCOCC2)cc1C(=O)N(C)Cc1ccco1 | n | n | n | n | n | n
O=C(Nc1cc(SCCO)cc([N+](=O)[O-])c1)c1ccc(Br)o1 | n | n | n | n | n | n
CCS(=O)(=O)N1CCN(S(=O)(=O)c2ccc(Cl)s2)CC1 | 37 | n | n | n | n | n
CCCc1nc(Cl)c(C#N)c2c1CCCC2 | n | n | 22 | n | n | n
CSCCC(NC(=O)c1ccc(Cl)cc1Cl)C(=O)NCc1ccccn1 (stereo not drawn) | n | n | n | n | 35.4 | n
O=C(Nc1nnc(SCCC2OCCO2)s1)C1CC(=O)N(c2ccc(F)cc2)C1 (stereo not drawn) | n | n | n | n | n | n
Cc1nc2c(OCc3cccc(Cl)c3)cccn2c1N(C)Cc1cccs1 | 34 | n | n | n | n | n
CCC(C)c1ccc(S(=O)(=O)N2CCN3CCCC3C2)cc1 (stereo not drawn) | n | n | n | n | n | n
CCc1nc2c(OCCn3cccc3)cccn2c1N(C)C(=O)c1ccccc1F | n | n | n | n | n | n
CC(=O)Nc1ccc(-c2ccnc3c2CC(C)(C(=O)Nc2cccc(Oc4ccccc4)c2)O3)cc1 (stereo not drawn) | n | n | n | n | n | n
O=C(NCc1ccccc1)C1Cc2c(-c3ccc4c(c3)OCO4)ccnc2O1 (stereo not drawn) | n | n | n | n | n | n
CC(=O)Nc1ccc(C(=O)N2CCCCC2c2cc(C(=O)Nc3cccc(C#N)c3)no2)cc1 (stereo not drawn) | n | n | n | n | n | n
Clc1cccc2c1Sc1ccccc1CC2N1CCNCC1 (stereo not drawn) | 88 | n | n | n | n | n
O=C(NC(NC(=S)Nc1ccc(Cl)cc1)C(Cl)(Cl)Cl)c1ccco1 (stereo not drawn) | n | n | n | n | n | n
COc1ccc(-n2nc(C(=O)NCC(=O)NCCCN3CCCCCC3)c3ccccc3c2=O)cc1Cl | 50 | n | n | n | n | n
